# PubChem BioAssay (NCATS)
# Records with an inconclusive call do not appear. Activity calls are given as the source filed them. Calls follow the shape of the dose curve; as a rule, active = well fitted curve in the direction sought with a large enough effect; inconclusive = small, poorly fitted or top-dose-only effect, or another doubt; inactive = no such curve, though single readings can be large; an effect the other way counts as inactive or inconclusive. Non-standard residues stand in square brackets, D forms with d. Residues, ends and D or L forms follow the SMILES beside them. *: point of attachment. Sta = CC(C)C[C@H](N)[C@@H](O)CC(=O)O; Isovaleryl = CC(C)CC(=O)*
# Legend:
# [1] = Quantitative High-Throughput drug screen in 47 multiple myeloma cell lines against the NCATS MIPE library collection: KMS20_JCRB cell viability assay (AID 1918973); also: nearly all actives have a fitted effect of over 45% in size
# Outline: (§1)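 Approved and investigational drugs from MIPE 4.0 were added by pin tool to 500 cells per well. After 48 hours at 37C, ATP-based CellTiter-Glo luminescence indicated remaining viability.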
# [2] = Quantitative High-Throughput drug screen in 47 multiple myeloma cell lines against the NCATS MIPE library collection: KMS21BM_JCRB cell viability assay (AID 1918974); conditions: ATP luminescence, 48 h; viability: at 45.8 µM (top of the series) unless noted
# Outline: as §1
# [3] = Quantitative High-Throughput drug screen in 47 multiple myeloma cell lines against the NCATS MIPE library collection: L363_DSMZ cell viability assay (AID 1918984); also: nearly all actives have a fitted effect of over 40% in size
# Outline: (§2)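 Plated at 500 cells per well, myeloma lines received MIPE 4.0 compounds by pin tool. Following 48 h culture at 37 °C, CellTiter-Glo luminescence gave viability relative to DMSO and media-only controls.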
# [4] = Quantitative High-Throughput drug screen in 47 multiple myeloma cell lines against the NCATS MIPE library collection: KMS34_JCRB cell viability assay (AID 1918985); also: nearly all actives have a fitted effect of over 40% in size
# Outline: as §2
# [5] = Quantitative High-Throughput drug screen in 47 multiple myeloma cell lines against the NCATS MIPE library collection: OCIMY5_PLB cell viability assay (AID 1918988); also: nearly all actives have a fitted effect of over 65% in size
# Outline: as §2
# [6] = Quantitative High-Throughput drug screen in 47 multiple myeloma cell lines against the NCATS MIPE library collection: Karpas25_ECACC cell viability assay (AID 1918968; also: nearly all actives have a fitted effect of over 35% in size)
# Outline: as §1
# [7] = Quantitative High-Throughput drug screen in 47 multiple myeloma cell lines against the NCATS MIPE library collection: KMS12PE_JCRB cell viability assay (AID 1918972); also: nearly all actives have a fitted effect of over 30% in size
# Outline: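 We plated 500 myeloma cells per well, pinned in MIPE 4.0 compounds, and incubated for 48 hours at 37C. ATP was then quantified with CellTiter-Glo, with DMSO and media-only wells defining 100% and 0%.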
# [8] = Quantitative High-Throughput drug screen in 47 multiple myeloma cell lines against the NCATS MIPE library collection: KMS26_JCRB cell viability assay (AID 1918975); also: nearly all actives have a fitted effect of over 45% in size
# Outline: (§3)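 CellTiter-Glo luminescence (ATP) after 48 h compound exposure, 37C/5% CO2; 500 cells/well; MIPE 4.0 approved/investigational drugs pinned in; DMSO = 100%, media only = 0% viability.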
# [9] = Quantitative High-Throughput drug screen in 47 multiple myeloma cell lines against the NCATS MIPE library collection: OCIMY1_PLB cell viability assay (AID 1918979); also: nearly all actives have a fitted effect of over 35% in size
# Outline: as §2
# [10] = Quantitative High-Throughput drug screen in 47 multiple myeloma cell lines against the NCATS MIPE library collection: MM1S_ATCC cell viability assay (AID 1918980); also: nearly all actives have a fitted effect of over 45% in size
# Outline: as §2
# [11] = Quantitative High-Throughput drug screen in 47 multiple myeloma cell lines against the NCATS MIPE library collection: MM1R_ATCC cell viability assay (AID 1918981); also: nearly all actives have a fitted effect of over 35% in size
# Outline: as §2
# [12] = Quantitative High-Throughput drug screen in 47 multiple myeloma cell lines against the NCATS MIPE library collection: LP1_DSMZ cell viability assay (AID 1918982); also: nearly all actives have a fitted effect of over 35% in size
# Outline: as §2
# [13] = Quantitative High-Throughput drug screen in 47 multiple myeloma cell lines against the NCATS MIPE library collection: KMS27_JCRB cell viability assay (AID 1918970); also: nearly all actives have a fitted effect of over 30% in size
# Outline: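 ATP-based viability (CellTiter-Glo luminescence) is measured in cells treated 48 h with approved and investigational drugs at 37 °C. Controls are DMSO-only wells for full viability and media-only wells for none.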
# [14] = Quantitative High-Throughput drug screen in 47 multiple myeloma cell lines against the NCATS MIPE library collection: NCIH929_DSMZ cell viability assay (AID 1918978); also: nearly all actives have a fitted effect of over 35% in size
# Outline: as §2
# [15] = Quantitative High-Throughput drug screen in 47 multiple myeloma cell lines against the NCATS MIPE library collection: OCIMY7_PLB cell viability assay (AID 1918987); also: nearly all actives have a fitted effect of over 65% in size
# Outline: as §2
# [16] = Quantitative High-Throughput drug screen in 47 multiple myeloma cell lines against the NCATS MIPE library collection: KMS28PE_JCRB cell viability assay (AID 1918983); also: nearly all actives have a fitted effect of over 35% in size
# Outline: as §2
# [17] = Quantitative High-Throughput drug screen in 47 multiple myeloma cell lines against the NCATS MIPE library collection: KMS12BM_JCRB cell viability assay (AID 1918971); also: nearly all actives have a fitted effect of over 35% in size
# Outline: as §3
# [18] = Quantitative High-Throughput drug screen in 47 multiple myeloma cell lines against the NCATS MIPE library collection: MOLP8_DSMZ cell viability assay (AID 1918977); also: nearly all actives have a fitted effect of over 45% in size
# Outline: as §2
# [19] = Quantitative High-Throughput drug screen in 47 multiple myeloma cell lines against the NCATS MIPE library collection: MMM1_PLB cell viability assay (AID 1918976); also: nearly all actives have a fitted effect of over 35% in size
# Outline: as §2
# Potency is read from the fitted curve at half-maximal effect.
smiles,measurement,setting,value
Cc1nc(Nc2ncc(C(=O)Nc3c(C)cccc3Cl)s2)cc(N2CCN(CCO)CC2)n1,Potency,[1],0.332 µM (active)
same,Potency,[2],0.209 µM (active)
same,Potency,[3],1.32 µM (active)
same,Potency,[4],0.59 µM (active)
same,Potency,[5],0.743 µM (active)
C[C@@H](c1ncncc1F)[C@](O)(Cn1cncn1)c1ccc(F)cc1F,Potency,[6],inactive
same,Potency,[7],inactive
same,Potency,[8],inactive
same,Potency,[9],inactive
same,Potency,[10],inactive
same,Potency,[11],inactive
same,Potency,[12],inactive
same,Potency,[4],inactive
same,Potency,[5],inactive
Clc1ccc(C(Cn2ccnc2)OCc2ccsc2Cl)c(Cl)c1 (centres undefined),Potency,[6],20.9 µM (active)
same,Potency,[13],26.4 µM (active)
same,Potency,[7],18.7 µM (active)
same,Potency,[8],inactive
same,Potency,[4],inactive
same,Potency,[5],26.4 µM (active)
COc1cc2c(N3CCN(C(=O)Nc4ccc(OC(C)C)cc4)CC3)ncnc2cc1OCCCN1CCCCC1,Potency,[6],9.35 µM (active)
same,Potency,[1],5.26 µM (active)
same,Potency,[14],11.8 µM (active)
same,Potency,[10],26.4 µM (active)
same,Potency,[3],inactive
CN(C)C(=O)[C@H](O)[C@H](Cc1ccccc1)NC(=O)c1cc2cc(Cl)ccc2[nH]1,Potency,[7],2.09 µM (active)
same,Potency,[1],7.43 µM (active)
same,Potency,[8],20.9 µM (active)
same,Potency,[14],1.32 µM (active)
same,Potency,[10],18.7 µM (active)
same,Potency,[11],13.2 µM (active)
same,Potency,[3],2.64 µM (active)
same,Potency,[4],0.935 µM (active)
same,Potency,[15],2.96 µM (active)
same,Potency,[5],13.2 µM (active)
Cc1ccc(C(=O)c2cc(O)c(O)c([N+](=O)[O-])c2)cc1,Potency,[6],26.4 µM (active)
same,Potency,[13],23.5 µM (active)
same,Potency,[1],20.9 µM (active)
same,Potency,[10],20.9 µM (active)
same,Potency,[12],inactive
same,Potency,[16],inactive
same,Potency,[3],16.6 µM (active)
same,Potency,[4],inactive
COC1=C(OC)C(=O)C(CCCCCCCCCCO)=C(C)C1=O,Potency,[17],16.6 µM (active)
same,Potency,[7],18.7 µM (active)
same,Potency,[8],23.5 µM (active)
same,Potency,[14],23.5 µM (active)
same,Potency,[16],14.8 µM (active)
same,Potency,[3],14.8 µM (active)
same,Potency,[5],20.9 µM (active)
C[C@]12CCC(=O)C=C1CC[C@@H]1[C@H]2[C@@H](O)C[C@@]2(C)[C@H]1CC[C@]2(O)C(=O)CO,Potency,[6],5.9 µM (active)
same,Potency,[13],inactive
same,Potency,[18],inactive
same,Potency,[9],inactive
same,Potency,[12],inactive
same,Potency,[3],inactive
same,Potency,[5],inactive
NC(=O)Cc1cccc(C(=O)c2ccccc2)c1N,Potency,[13],inactive
same,Potency,[7],inactive
same,Potency,[8],inactive
same,Potency,[18],inactive
same,Potency,[14],inactive
same,Potency,[11],inactive
same,Potency,[12],inactive
same,Potency,[16],inactive
same,Potency,[3],inactive
same,Potency,[5],4.69 µM (active)
Nc1nc(Cl)nc2c1ncn2[C@H]1C[C@H](O)[C@@H](CO)O1,Potency,[13],0.296 µM (active)
same,Potency,[17],0.0833 µM (active)
same,Potency,[7],0.0372 µM (active)
same,Potency,[1],1.48 µM (active)
same,Potency,[2],0.0935 µM (active)
same,Potency,[19],4.69 µM (active)
same,Potency,[14],0.59 µM (active)
same,Potency,[10],0.59 µM (active)
same,Potency,[11],0.264 µM (active)
same,Potency,[12],inactive
same,Potency,[15],0.001 µM (active)
CC(C)CC(=O)N[C@H](C(=O)N[C@H](C(=O)N[C@@H](CC(C)C)[C@@H](O)CC(=O)N[C@@H](C)C(=O)N[C@@H](CC(C)C)[C@@H](O)CC(=O)O)C(C)C)C(C)C (Isovaleryl-VV[Sta]A[Sta]-OH),Potency,[13],inactive
same,Potency,[1],inactive
same,Potency,[8],inactive
same,Potency,[11],inactive
same,Potency,[12],inactive
same,Potency,[3],inactive
same,Potency,[15],inactive
CC1(C)C(=O)N(CCN2CCC(C(=O)c3ccc(F)cc3)CC2)c2ccccc21,Potency,[6],13.2 µM (active)
same,Potency,[13],13.2 µM (active)
same,Potency,[7],10.5 µM (active)
same,Potency,[1],4.18 µM (active)
same,Potency,[10],20.9 µM (active)
same,Potency,[11],16.6 µM (active)
same,Potency,[16],inactive
same,Potency,[3],13.2 µM (active)
same,Potency,[5],5.26 µM (active)
O=c1ccc2ccc(O)c(O)c2o1,Potency,[6],3.32 µM (active)
same,Potency,[17],18.7 µM (active)
same,Potency,[1],16.6 µM (active)
same,Potency,[10],4.18 µM (active)
NCCCCNCCCN,Potency,[6],18.7 µM (active)
same,Potency,[17],20.9 µM (active)
same,Potency,[1],18.7 µM (active)
same,Potency,[8],3.72 µM (active)
same,Potency,[19],10.5 µM (active)
same,Potency,[18],4.18 µM (active)
same,Potency,[14],18.7 µM (active)
same,Potency,[9],10.5 µM (active)
same,Potency,[10],3.32 µM (active)
same,Potency,[11],2.96 µM (active)
same,Potency,[12],16.6 µM (active)
same,Potency,[4],9.35 µM (active)
same,Potency,[5],14.8 µM (active)
Nc1nc(N)c(N=O)c(OCC2CCCCC2)n1,Potency,[6],5.9 µM (active)
same,Potency,[17],13.2 µM (active)
same,Potency,[7],4.69 µM (active)
same,Potency,[1],4.69 µM (active)
same,Potency,[8],13.2 µM (active)
same,Potency,[18],5.26 µM (active)
same,Potency,[14],5.26 µM (active)
same,Potency,[10],13.2 µM (active)
same,Potency,[11],14.8 µM (active)
same,Potency,[3],2.64 µM (active)
same,Potency,[4],11.8 µM (active)
same,Potency,[15],1.48 µM (active)
same,Potency,[5],13.2 µM (active)
CN(C)c1ccc(O)c2c1C[C@H]1C[C@H]3[C@H](N(C)C)C(=O)C(C(N)=O)=C(O)[C@@]3(O)C(=O)C1=C2O,Potency,[6],16.6 µM (active)
same,Potency,[17],18.7 µM (active)
same,Potency,[7],inactive
same,Potency,[8],13.2 µM (active)
same,Potency,[14],16.6 µM (active)
same,Potency,[9],18.7 µM (active)
same,Potency,[10],3.72 µM (active)
same,Potency,[11],16.6 µM (active)
same,Potency,[4],16.6 µM (active)
same,Potency,[5],9.35 µM (active)
